Hits are enriched below; roughly 3.5% of the tested compounds scored in any of these assays.
BH1578 lux ind: inducers of Vibrio cholerae quorum light production without autoinducers, primary screen, BH1578 luxS cqsA deficient, single point | activation, % at 18.7 µM | hit rate 0.16% among 350,000 | V. cholerae BH1578 lux reporter, luminescence, 6 h; in the data active = activation mostly above about 9.7%, no sharp cut-off; inconclusive = no clear call, values can overlap the other calls; inactive = mostly below about 3.7%
Anthrax LF inh2: Bacillus anthracis LF protease inhibitors, primary screen, biochemical, multiplex microsphere, MLPCN library; Lethal factor (Bacillus anthracis), P15917; multiplex microsphere protease cleavage assay; inhibition, % at 10 µM; hit rate 0.12% among 360,000; AID 588501, 2011; also: plate controls were buffer without enzyme for full effect and enzyme alone for no effect
Target sequence (P15917 whole entry, looked up): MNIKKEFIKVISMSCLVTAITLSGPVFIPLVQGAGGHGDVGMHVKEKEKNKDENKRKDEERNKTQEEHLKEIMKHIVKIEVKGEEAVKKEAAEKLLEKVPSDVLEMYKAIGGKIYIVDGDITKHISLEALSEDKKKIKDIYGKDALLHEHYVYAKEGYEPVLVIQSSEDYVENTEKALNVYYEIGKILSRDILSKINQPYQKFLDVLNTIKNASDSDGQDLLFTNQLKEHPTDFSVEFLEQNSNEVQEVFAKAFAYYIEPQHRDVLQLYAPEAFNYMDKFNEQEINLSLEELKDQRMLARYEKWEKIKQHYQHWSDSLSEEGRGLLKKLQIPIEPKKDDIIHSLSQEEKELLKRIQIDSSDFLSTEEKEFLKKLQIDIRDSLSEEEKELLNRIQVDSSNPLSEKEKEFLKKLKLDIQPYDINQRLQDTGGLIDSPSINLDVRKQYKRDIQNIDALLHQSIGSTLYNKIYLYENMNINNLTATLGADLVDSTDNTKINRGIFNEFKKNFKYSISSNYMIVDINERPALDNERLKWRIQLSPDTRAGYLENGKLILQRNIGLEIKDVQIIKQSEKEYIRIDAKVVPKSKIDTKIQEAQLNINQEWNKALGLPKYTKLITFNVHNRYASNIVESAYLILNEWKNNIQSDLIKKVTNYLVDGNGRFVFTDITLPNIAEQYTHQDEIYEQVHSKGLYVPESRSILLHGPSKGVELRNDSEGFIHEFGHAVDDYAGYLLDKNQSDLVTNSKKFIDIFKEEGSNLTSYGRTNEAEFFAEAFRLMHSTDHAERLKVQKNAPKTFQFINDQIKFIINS
BoNT F protease: BoNT/F light chain protease inhibitors, primary screen, biochemical, flow cytometry, MLPCN library. hit rate 0.22% among 360,000. Botulinum neurotoxin type F light chain protease (Clostridium botulinum). inhibition, % at 10 µM. Multiplex microsphere protease cleavage assay. AID 588497, 2011; in the data active = inhibition above about 35%, passing the limit was not always enough; inconclusive = no clear call, values can overlap the other calls; also: plate controls were buffer without enzyme for full effect and enzyme alone for no effect
BoNT A protease: BoNT/A light chain protease inhibitors, primary screen, biochemical, flow cytometry, MLPCN library | Botulinum neurotoxin type A light chain protease (Clostridium botulinum A str. ATCC 3502) | multiplex microsphere protease substrate cleavage | inhibition, % at 10 µM | hit rate 0.17% among 360,000; also: plate controls were buffer without enzyme for full effect and enzyme alone for no effect
Autofluor counter: flagged as autofluorescent in microsphere protease counterscreen; hit rate 3.1% among 360,000; fluorescence intensity (test concentration not listed); compound autofluorescence counterscreen, microsphere flow cytometry; hits give high values; in the data active = fluorescence intensity above about 16000; inconclusive = no clear call, values can overlap the other calls
An asterisk follows results filed as active; i = inactive; ? = inconclusive; / = no result shown. Rule as the data show it, unless noted: active = inhibition above about 30%; inconclusive = no clear call, values can overlap the other calls; inactive = below that.

SMILES	BH1578 lux ind	Anthrax LF inh2	BoNT F protease	BoNT A protease	Autofluor counter
O=C(COC(=O)/C=C/c1cnc2ccccc2n1)NCC(F)(F)F	i	-2	?	1	3992
FC(F)(F)c1cccc(CN2CCCCCC2)c1	i	0	-4	-2	24319*
CC1SC(c2ccc(Cl)cc2)NC1=O (configuration not stated)	i	0	-3	0	2389
COc1cc(/C=C\C(=O)NCc2ccc3c(c2)cc(C)n3C)cc(OC)c1OC	0	-80	-120	68*	2962
CC(C)C(=O)Nc1ccc(C(=O)NNC(=O)NC2CCCCC2)cc1	3	-10	11	?	17675*
CCC1(CC)C(=O)NC(=O)NC1=NCCc1c[nH]c2ccccc12	0	0	-1	-2	21453*
COc1cc(CO)ccc1Oc1nnnn1-c1ccc(C(N)=O)cc1	0	-8	15	10	16480*
Cc1csc(SCC(=O)NCc2ccccc2Cl)n1	0	-1	-1	-2	3501
Nc1ccn([C@@H]2O[C@H](CNCc3ccc(Oc4cc(-n5cccn5)ncn4)cc3)[C@@H](O)[C@H]2O)c(=O)n1	-1	2	-4	0	3816
CN(C)c1ccc(CNC(=O)c2cc(S(=O)(=O)N3CCOCC3)cn2C)cc1	0	-7	-5	0	5161
COC(=O)c1sccc1-c1ccc(C(=O)Nc2ccccc2)o1	i	1	2	?	19373*
CCOC(=O)Nc1ccc(OC(=O)Oc2ccc(NC(=O)OCC)cc2)cc1	-1	6	2	0	3468
COc1ccccc1C(=O)NCCCN1CCCC1=O	-1	-6	7	5	20201*
C[C@H](CO)N1C[C@H](C)[C@@H](CN(C)Cc2cccc3c2OCCCO3)OCc2cnnn2CCCC1=O	4	0	0	0	3313
COc1ccc(N=c2oc3c(OC)cccc3cc2C(=O)NCc2ccco2)cc1OC	i	-7	-1	?	19539*
CC(C)OCCCNC(=O)Cn1ccc2cc(S(=O)(=O)N3CCCCC3)ccc21	0	2	-3	-1	6091
Cc1ccccc1N(CC(=O)NCc1ccccc1)C(=O)CCC(=O)Nc1nccs1	i	-10	-15	0	3752
CC(C)CNS(=O)(=O)c1ccc(S(=O)(=O)N2CCCN(Cc3ccccc3)C2)cc1	i	0	-6	-5	21949*
CC(=O)Nc1ccc(NC(=O)CCSCCc2ccccn2)cc1	-2	-9	-15	0	4287
COc1ccccc1NC(=O)C1CCCN(c2nc(C)cc(C)n2)C1 (configuration not stated)	-3	-2	0	-1	9034
Cc1cccc(NC(=O)C(C)Sc2nc3ccccc3c(=O)n2CCCN2CCOCC2)c1 (configuration not stated)	6	-12	-63	-51	18006*
O=C(Nc1ccccn1)c1cc(-n2cnnc2)ccc1Cl	-3	-2	1	1	4892
CCc1cccc(C)c1NC(=O)CN1CCN(S(=O)(=O)c2ccc(C(C)(C)C)cc2)CC1	7	-3	2	1	?
CCOC(=O)c1cccc(NC(=S)NCc2ccc(C)cc2)c1	-1	-5	-6	-1	4364
CCCC(=O)Nc1c2c(nn1-c1ccc(F)cc1)CS(=O)(=O)C2	-8	-8	-32	-2	2958
SMILES	BH1578 lux ind	Anthrax LF inh2	BoNT F protease	BoNT A protease	Autofluor counter
CCN(Cc1ccc(OC)c(F)c1)C(C)C(=O)Nc1ccc(S(=O)(=O)N2CCCC2)cc1 (configuration not stated)	i	4	-5	-2	7178
O=C(NC1CCCC1)C1CCN(c2cnccn2)CC1	0	0	-4	0	4218
Cc1nn(-c2ccc(F)cc2)c2sc(C(=O)OCC(=O)N3CCC(C)CC3)cc12	i	-10	10	?	19994*
Cc1ccc(-c2ccc(=O)[nH]n2)cc1	i	1	-3	-2	21252*
CCc1ccc(C(=O)NCc2cccs2)s1	4	-2	-2	1	11231
CCOC(=O)N=S(N)(=O)c1ccc(Cl)cc1 (configuration not stated)	i	-4	7	0	3587

Source: PubChem (several laboratories)
